Activity calls are given as the source filed them. Unless noted, how the calls were made is not given here.
Legend:
[1] = compound effects on lung adenocarcinoma cell viability – A549, calcein-AM fluorescence, 48 h, basal, profiling panel (AID 1162); settings: higher = more signal; further: test concentration not given here
[2] = compound effects on differentiated 3T3-L1 adipocyte viability – cell-based, 3T3-L1 adipocytes, calcein-AM fluorescence, 48 h, basal, profiling panel (AID 1163); settings: 3T3-L1 adipocytes viability, higher = more signal; further: test concentration not given here
[3] = compound effects on hepatocellular carcinoma cell viability – HepG2, calcein-AM fluorescence, 48 h, basal, profiling panel (AID 1164); settings: higher = more signal; further: test concentration not given here
[4] = compound effects on multiple myeloma cell viability – MM1S, calcein-AM fluorescence, 48 h, basal, profiling panel (AID 1165); settings: higher = more signal;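 further: viability of MM1S multiple myeloma cells under basal unstimulated conditions; test concentration not given here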
[5] = calcein-AM signal in unstimulated myeloma cells – cell-based, calcein-AM fluorescence, 48 h, PK04 Diversity Set, profiling panel (AID 1166); settings: RPMI8226 myeloma viability, higher = more signal;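 further: cells grown under basal conditions without added stimulus; test concentration not given here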
[6] = JC-1 mitochondrial signal, unstimulated HepG2 cells – cell-based, JC-1 fluorescence, 24 h, 100 nL compound, profiling panel (AID 1167); settings: HepG2 mitochondrial potential, higher = more signal; further: test concentration not given here
[7] = JC-1 mitochondrial signal, unstimulated adipocytes – cell-based, JC-1 fluorescence, 3T3-L1 adipocytes, 24 h, 100 nL compound, profiling panel (AID 1168); settings: JC-1 mitochondrial fluorescence, higher = more signal, called active from +8 up or from −8 down; further: test concentration not given here
[8] = JC-1 mitochondrial signal, unstimulated myeloma cells – cell-based, JC-1 fluorescence, RPMI8226, 24 h, 100 nL compound, profiling panel (AID 1169); settings: JC-1 mitochondrial potential fluorescence, higher = more signal; further: test concentration not given here
[9] = JC-1 mitochondrial signal, unstimulated MM1S myeloma – cell-based, JC-1 fluorescence, 24 h, 100 nL compound, profiling panel (AID 1170); settings: MM1S mitochondrial potential, higher = more signal; further: test concentration not given here
[10] = resazurin metabolic signal in A549 cells – cell-based, resazurin fluorescence, 24 h, PK04 Diversity Set, profiling panel (AID 1171); settings: A549 viability, higher = more signal, called active from +8 up or from −8 down; further: test concentration not given here
[11] = resazurin metabolic signal in HepG2 cells – cell-based, resazurin fluorescence, 24 h, PK04 Diversity Set, profiling panel (AID 1172); settings: HepG2 viability, higher = more signal; further: test concentration not given here
[12] = budding yeast growth changes without added modifier – OD600, strain BY4716, 24 h, basal condition, primary screen (AID 1173); settings: S. cerevisiae BY4716 growth, OD600, 24 h; higher = more signal, called active from +8 up or from −8 down
[13] = viability profiling in MM1S myeloma cells – cell-based, resazurin fluorescence, basal, 24 h, PK04 Diversity Set, profiling panel (AID 1174); settings: higher = more signal, called active from +8 up or from −8 down; further: test concentration not given here
[14] = target: Dihydroorotate dehydrogenase (quinone), mitochondrial (Plasmodium falciparum (isolate 3D7)) (UniProt Q08210); experiment: inhibition of P. falciparum DHODH – biochemical, C-terminal His tag, absorbance 600 nm, primary screen (AID 1175); settings: PfDHODH enzyme, DCIP absorbance 600 nm; higher = more signal, called active from +8 up or from −8 down;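 further: recombinant parasite enzyme with a five histidine tag at its C terminus; test concentration not given here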
[15] = inhibition of PAO1 biofilm formation – strain PAO1, LB-PBS medium, absorbance 600 nm, primary screen (AID 1176); further: test concentration not given here; settings: P. aeruginosa PAO1 growth/biofilm, A600, 12 h; higher = more signal
[16] = growth modulation of vineyard yeast isolate – strain RM11-1a, OD600, basal, 24 h, primary screen (AID 1177);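 further: cultures grown under basal conditions with no added stressor; test concentration not given here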; settings: S. cerevisiae RM11-1a growth, OD600, 24 h; higher = more signal, called active from +8 up or from −8 down
[17] = growth of efflux-deficient E. coli DRC39 – strain DRC39, OD650, 24 h, E. coli filamentation inducers, primary screen (AID 1178);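 further: growth measured as culture turbidity by optical density at 650 nm; test concentration not given here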; settings: E. coli DRC39 acrAB, higher = more signal, called active from +8 up or from −8 down
[18] = growth of efflux-deficient E. coli DRC39 – strain DRC39, OD650, 48 h, E. coli filamentation inducers, primary screen (AID 1179);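 further: screen aims at cell division blockers that make cells filament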; settings: E. coli DRC39 delta-acrAB growth, higher = more signal, called active from +8 up or from −8 down
[19] = viability profiling in RPMI8226 myeloma cells – cell-based, resazurin fluorescence, basal, 24 h, PK04 Diversity Set, profiling panel (AID 1180); settings: higher = more signal;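 further: RPMI8826 multiple myeloma cell line at 5000 cells per well; test concentration not given here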
[20] = target: E3 ubiquitin-protein ligase XIAP (Homo sapiens) (UniProt P98170); experiment: small molecules binding XIAP protein – biophysical, small-molecule microarray, fluorescence 635 nm, primary screen (AID 1181); settings: higher = more signal;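 further: score merges 667 nm emission and signal to noise over triplicate slides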
Sequence of E3 ubiquitin-protein ligase XIAP (Homo sapiens) (P98170 whole entry, looked up): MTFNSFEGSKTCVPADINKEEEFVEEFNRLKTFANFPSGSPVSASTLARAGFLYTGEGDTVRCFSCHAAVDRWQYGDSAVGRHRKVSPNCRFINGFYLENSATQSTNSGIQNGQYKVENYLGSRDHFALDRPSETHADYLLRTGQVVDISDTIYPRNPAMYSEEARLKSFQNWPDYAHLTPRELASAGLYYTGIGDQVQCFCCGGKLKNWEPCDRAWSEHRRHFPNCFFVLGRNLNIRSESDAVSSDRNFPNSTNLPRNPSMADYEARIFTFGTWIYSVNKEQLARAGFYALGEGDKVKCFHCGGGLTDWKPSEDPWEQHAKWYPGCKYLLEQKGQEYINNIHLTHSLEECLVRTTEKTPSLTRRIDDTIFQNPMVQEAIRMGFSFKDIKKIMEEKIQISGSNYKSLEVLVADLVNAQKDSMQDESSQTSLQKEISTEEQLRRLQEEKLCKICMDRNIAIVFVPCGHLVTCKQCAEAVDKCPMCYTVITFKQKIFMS

Sequence of Dihydroorotate dehydrogenase (quinone), mitochondrial (Plasmodium falciparum (isolate 3D7)) (Q08210 whole entry, looked up): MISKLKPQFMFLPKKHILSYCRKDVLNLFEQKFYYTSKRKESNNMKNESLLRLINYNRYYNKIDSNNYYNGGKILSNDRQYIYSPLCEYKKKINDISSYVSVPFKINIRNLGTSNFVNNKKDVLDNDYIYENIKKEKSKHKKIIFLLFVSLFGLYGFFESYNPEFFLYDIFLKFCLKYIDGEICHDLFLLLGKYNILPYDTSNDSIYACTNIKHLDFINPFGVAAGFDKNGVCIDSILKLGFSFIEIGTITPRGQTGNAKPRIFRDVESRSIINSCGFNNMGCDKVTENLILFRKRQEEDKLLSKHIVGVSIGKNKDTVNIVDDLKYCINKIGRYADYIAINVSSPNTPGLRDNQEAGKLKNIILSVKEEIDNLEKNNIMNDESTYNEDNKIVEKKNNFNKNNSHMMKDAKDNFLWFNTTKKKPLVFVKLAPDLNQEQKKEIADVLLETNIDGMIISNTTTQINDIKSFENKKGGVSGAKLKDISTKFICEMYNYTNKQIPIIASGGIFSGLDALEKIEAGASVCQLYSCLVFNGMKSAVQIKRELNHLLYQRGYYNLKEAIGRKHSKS

| SMILES | z-score [1] | z-score [2] | z-score [3] | z-score [4] | z-score [5] | z-score [6] | z-score [7] | z-score [8] | z-score [9] | z-score [10] | z-score [11] | z-score [12] | z-score [13] | composite z-score [14] | z-score [15] | z-score [16] | z-score [17] | z-score [18] | z-score [19] | composite z-score [20] |
| --- | --- | --- | --- | --- | --- | --- | --- | --- | --- | --- | --- | --- | --- | --- | --- | --- | --- | --- | --- | --- |
| C#C[C@@H](CC)O[Si](C#CCCCC#N)(C(C)C)C(C)C | -0.533 | -0.87 | -0.168 | -3.16 | -0.501 | -0.626 | 0.117 (inactive) | -0.45 | -1.73 | -0.0413 (inactive) | -0.276 | -17.4 (active) | -0.651 (inactive) | -1.06 (inactive) | 0.113 (inactive) | -2.5 (inactive) | 0.0725 (inactive) | 0.173 (inactive) | -0.221 | -0.142 |
| CN1C(=O)C2C=CC(C(O)c3cc(C(F)(F)F)cc(C(F)(F)F)c3)N(Nc3ccccc3)C2C1=O (stereo not given) | -1.53 | -1.36 | -0.78 | -0.239 | -0.683 | -1.09 | -0.551 (inactive) | -0.222 | 0.333 | 0.672 (inactive) | -0.0075 | -2.64 (inactive) | -0.18 (inactive) | -0.274 (inactive) | 0.214 (inactive) | -0.478 (inactive) | -0.732 (inactive) | -0.556 (inactive) | 0.298 | 0.0641 |
| C=C(CCCC)C(=O)CC[C@H](OC(C)=O)c1ccc(OCCO)cc1 | 0.95 | 3.04 | -0.0781 | -2.86 | -3.54 | 0.764 | -0.387 (inactive) | -0.248 | -1.39 | 0.697 (inactive) | 0.574 | -3.3 (inactive) | -0.464 (inactive) | -0.788 (inactive) | 0.0022 (inactive) | -2.33 (inactive) | -0.0158 (inactive) | 0.539 (inactive) | -0.939 | 0.648 |
| COc1ccc([Si](C)(C)[C@@H]2[C@@H](CCn3cc([C@H](O)c4ccccc4)nn3)O[C@]3(C(=O)N(Cc4cccc(N5C(=O)c6cccc7cccc5c67)c4)c4ccccc43)[C@H]2C)cc1 | -0.381 | 0.0092 | 0.3 | -0.189 | -2.11 | 1.07 | -0.265 (inactive) | -0.681 | -0.193 | -1.26 (inactive) | -0.167 | 1.33 (inactive) | -2.01 (inactive) | 0.736 (inactive) | 0.106 (inactive) | 2.11 (inactive) | -0.494 (inactive) | -0.787 (inactive) | -1.19 | -0.217 |
| C=CC[C@H](OC(=O)Nc1ccc(SC)cc1)c1ccc(OCCO)cc1 | -0.542 | -0.228 | -0.91 | -0.75 | 0.329 | -1.68 | -0.313 (inactive) | -0.309 | -0.227 | 0.631 (inactive) | 0.826 | -3.71 (inactive) | 0.819 (inactive) | -1.51 (inactive) | 0.119 (inactive) | 1.07 (inactive) | -0.0217 (inactive) | -0.254 (inactive) | 0.194 | 0.0264 |
| COc1ccc(C(O)C2C=CC3C(=O)N(c4ccccc4)C(=O)C3N2Nc2ccccc2F)cc1 (stereo not given) | -0.775 | 0.406 | -0.596 | -0.808 | -2.08 | -0.334 | -0.149 (inactive) | -0.288 | -0.855 | 0.21 (inactive) | -0.229 | -0.359 (inactive) | -0.0646 (inactive) | -0.0377 (inactive) | 0.987 (inactive) | -0.687 (inactive) | -0.548 (inactive) | -0.869 (inactive) | 0.435 | 0.483 |
| COc1ccc([Si](C)(C)[C@@H]2[C@@H](CC(=O)N3Cc4ccccc4C[C@H]3CO)O[C@]3(C(=O)N(c4ccccc4)c4ccccc43)[C@H]2C)cc1 | -0.77 | 0.703 | -2.85 | -2.37 | -4.35 | 1.37 | 0.631 (inactive) | -1.06 | -2.08 | -1.39 (inactive) | -1.05 | 0.318 (inactive) | -2.64 (inactive) | 1.13 (inactive) | 0.626 (inactive) | 2.42 (inactive) | 0.33 (inactive) | -0.165 (inactive) | -4.45 | 2.42 |
| C[C@@]12COC[C@]13C=C(Br)[C@H](C2)[C@@]1(CO1)C3=O | 0.109 | -0.245 | -0.318 | -1.75 | -0.31 | -1.47 | -0.24 (inactive) | 0.253 | -1.12 | -0.557 (inactive) | 0.138 | -1.38 (inactive) | -0.0295 (inactive) | -0.658 (inactive) | -0.259 (inactive) | -0.187 (inactive) | -0.651 (inactive) | -0.534 (inactive) | 0.219 | -0.154 |
| Cc1ccccc1C(O)C1C=CC2C(=O)NC(=O)C2N1Nc1ccc(Cl)cc1Cl (stereo not given) | -0.235 | -0.636 | -0.245 | -2.93 | -1.58 | -2.8 | -0.879 (inactive) | -0.153 | 0.106 | -0.8 (inactive) | -2.17 | -9.05 (active) | -1.03 (inactive) | 0.107 (inactive) | 1.15 (inactive) | 0.251 (inactive) | -0.511 (inactive) | -0.963 (inactive) | -1.25 | 2.02 |
